Assay outcomes: PubChem BioAssay, National Center for Advancing Translational Sciences (NCATS)
A selection: hits, their analogues and other compounds. The true share with any hit is near 5.6%.
VP16 counter: Gal4-VP16 reporter inhibition counter-screen; Potency, µM (titrated, usually from 53.6 µM), for inactives: at the top dose activity, negative = inhibition, actives largely listed as inhibitors; Drosophila S2 Gal4-VP16 UAS-luciferase, luminescence, 20 h; 3.5% of 310,000 active; AID 2546;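 also: Gal4-VP16 expression switched on by copper sulfate through the metallothionein promoter; potency is read from the fitted curve at half-maximal effect; nearly all actives have a fitted effect of over 50% in size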
PKM2 activator: activators of human pyruvate kinase M2 | purified PKM2, Kinase-Glo ATP luminescence, activation; response scale: 0% is enzyme alone, no compound | Potency, µM (doses to about 57.5 µM), for inactives: at the highest dose activation, hits mostly activators | 0.34% of 260,000 active; also: potency is read from the fitted curve at half-maximal effect; nearly all actives have a fitted effect of over 55% in size
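ATP formation by purified human PK-M2, quantified via coupled luciferase luminescence after 1 h at room temperature with 0.1 mM ADP and 0.5 mM PEP final.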
Six1-Eya2 inh: Six1/Eya2 interaction inhibition; Q15475+O00167; AlphaScreen GST-Six1/His-Eya2 binding, biochemical; stronger effect = lower value; activity change, % (test concentration not listed); 0.56% of 360,000 active; in the data active = activity change below about -65%; inconclusive = mostly about -30% to -63%
Target sequence (O00167 whole entry, looked up): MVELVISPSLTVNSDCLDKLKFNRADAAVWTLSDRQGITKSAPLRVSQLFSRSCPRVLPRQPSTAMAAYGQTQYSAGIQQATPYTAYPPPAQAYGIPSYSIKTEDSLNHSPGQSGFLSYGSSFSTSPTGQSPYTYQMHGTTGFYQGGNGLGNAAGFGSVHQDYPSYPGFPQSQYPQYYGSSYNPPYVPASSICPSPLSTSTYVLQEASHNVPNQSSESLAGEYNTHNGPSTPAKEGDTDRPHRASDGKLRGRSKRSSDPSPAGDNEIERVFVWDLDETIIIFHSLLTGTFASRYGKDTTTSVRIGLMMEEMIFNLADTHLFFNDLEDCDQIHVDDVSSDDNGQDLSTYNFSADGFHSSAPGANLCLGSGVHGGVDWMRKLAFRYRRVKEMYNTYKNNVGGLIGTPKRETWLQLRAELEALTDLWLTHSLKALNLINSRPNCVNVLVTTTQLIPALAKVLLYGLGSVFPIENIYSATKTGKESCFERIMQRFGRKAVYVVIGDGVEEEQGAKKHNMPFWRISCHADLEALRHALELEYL
Target sequence (Q15475 whole entry, looked up): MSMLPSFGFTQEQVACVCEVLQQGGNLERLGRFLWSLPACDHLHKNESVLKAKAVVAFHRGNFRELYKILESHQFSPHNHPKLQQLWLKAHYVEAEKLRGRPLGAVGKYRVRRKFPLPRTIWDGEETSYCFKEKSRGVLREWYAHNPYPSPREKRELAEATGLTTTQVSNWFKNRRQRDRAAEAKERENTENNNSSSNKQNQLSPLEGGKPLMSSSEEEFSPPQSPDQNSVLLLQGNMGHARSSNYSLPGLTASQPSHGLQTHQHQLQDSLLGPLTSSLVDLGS
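AlphaScreen with GST-Six1 and His-Eya2 (5X mix: 250 nM and 500 nM), glutathione donor and nickel acceptor beads; buffer 50 mM Tris pH 8.0, 300 mM NaCl, 1 mM TCEP; 1 h at 37 C in the dark.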
RORg inh: blocks mouse ROR gamma transcriptional activity. Potency, µM (highest dose often 53.6 µM), inactives show top-dose activity change, negative = inhibition, most hits filed as inhibitors. P51450. 5.4% of 310,000 active. Drosophila S2 Gal4-RORgamma UAS-luciferase reporter, 20 h; also: potency is read from the fitted curve at half-maximal effect; nearly all actives have a fitted effect of over 60% in size
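Stably transfected Drosophila Schneider cells are the test system, with ROR gamma fused to Gal4 and luciferase under UAS control; luminescence is read after 20 hr of 700 uM copper sulfate induction at ambient temperature.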
CtBP-E1A inh: inhibitors of CtBP/E1A interaction; 0.49% of 340,000 active; activity change, % (test concentration not listed); AlphaScreen GST-E1A/His-CtBP binding, 1536-well; stronger effect = lower value; in the data active = activity change below about -65%; inconclusive = mostly about -30% to -63%
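In 5 uL wells, 23 nL compound meets equimolar GST-E1A and His-CtBP (5X stock 125 nM each) for 2 h, 37 °C. Beads (5X, 50 ug/mL) then 1 h, 37 °C, dark.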
* = called active by the depositor; u = inconclusive; x = not tested or not shown; [ ] = dose if it differs, or a comment. Unless noted, calls follow the shape of the dose curve; as a rule, active = well fitted curve in the direction sought with a large enough effect; inconclusive = small, poorly fitted or top-dose-only effect, or another doubt; inactive = no such curve, though single readings can be large; an effect the other way counts as inactive or inconclusive. % is scaled to controls: 0 for no effect and ±100 for the full control effect.

SMILES | VP16 counter | PKM2 activator | Six1-Eya2 inh | RORg inh | CtBP-E1A inh
O=C1CCN(Cl)C(=O)N1Cl | x | x | 21 | x | -3
c1ccc(CNc2c3c(nc4ncnn24)CCCC3)nc1 | -1%[0.365 µM] | -4% | -19 | 7.1µM* | -11
CCN(CC)c1ccc2cc(-c3nc4ccccc4n3C)c(=O)oc2c1 | 2% | -16% | 17 | 1% | -11
Cc1cc(/C=C2\SC(=S)N(C)C2=O)c(C)n1-c1ccc(O)cc1 | 0.63µM* | 1% | -9 | u | -12
CCOc1ccc(N(CC(=O)Nc2cc(C)ccc2C)S(=O)(=O)c2c(C)[nH]c(=O)[nH]c2=O)cc1 | -7% | 0% | u | -1% | -16
Cc1onc(-c2ccccc2Cl)c1C(=O)N/N=C(\N)COc1ccc(Cl)cc1 | 1µM* | -4% | -5 | 0.45µM* | 5
CCCC(=O)NC(=S)Nc1ccccc1OC | u | -1% | 6 | 10µM* | -9
O=C(NCc1ccncc1)C1CCCN1S(=O)(=O)c1ccc(Cl)cc1 (stereo not drawn) | -14% | 6% | 10 | 0.63µM* | 8
Cc1cccc(OCCn2c(=S)[nH]c3ccccc32)c1 | 1.6µM* | -20% | -11 | 1.3µM* | -1
NC(c1csc(Nc2cnccn2)n1)C1CCCCC1 (stereo not drawn) | x | x | -26 | x | -70*
O=c1c(-c2cc(F)cc(F)c2)nc2cnc(N3CCNCC3)nc2n1Cc1cccs1 | u | x | x | 2.8µM* | x
COc1cccc(C2C(C(=O)c3cccs3)=C(O)C(=O)N2CCN2CCOCC2)c1OC (stereo not drawn) | -11% | x | 6 | -17% | 2
Cc1ccc(S(=O)(=O)NNC(=S)Nc2cccc(C)c2C)cc1 | u | 2% | 3 | 5µM* | 1
Cc1cc(C)nc(NNC(=O)c2ccccc2O)n1 | 3% | -5% | 3 | 11µM* | x
CC1=C(C(N)=O)C(c2cccs2)NC(=S)N1 (stereo not drawn) | 6% | 11% | 0 | -8% | 4
COc1ccc(-c2cn3c(C)c(C(=O)Nc4ccncc4)sc3n2)cc1 | 13µM* | 10% | -2 | -20% | -11
COc1cc2c(cc1[N+](=O)[O-])-c1ccc([N+](=O)[O-])cc1C2=NNC(N)=S | x | x | -73* | x | u
c1ccc(CN2CCN(c3ncnc4c3[nH]c3ccccc34)CC2)cc1 | 16µM* | -2% | -22 | u | -11
CC(C)(C)OC(=O)[C@H](Cc1ccccc1)NC(=O)c1nc[nH]c1C(=O)NCCCCCN | x | x | 0 | x | -21
O=S(=O)(Nc1ccccc1)c1ccc(-c2csnn2)cc1 | u | 14µM* | 3 | -10% | 9
COc1ccc(F)cc1-c1cc(NC=O)c2ncc(-c3cccc(C(F)(F)F)c3)n2c1 | x | x | u | x | -20
CC1CCC/C=C/C(=O)c2c(O)cc(O)cc2CC(=O)O1 (stereo not drawn) | 22µM* | -1% | 1 | u | -23
O=C(Nc1nc2ccccc2n1CCOc1ccccc1)c1ccco1 | 5µM* | u | -11 | 2µM* | -6
CC(=O)CSc1nc(-c2ccccc2)c(-c2ccccc2)o1 | -9% | 0% | 2 | 7% | 16
S=C(NCc1ccco1)N/N=C/c1cccnc1 | u | 3% | -1 | 11µM* | x
SMILES | VP16 counter | PKM2 activator | Six1-Eya2 inh | RORg inh | CtBP-E1A inh
CCCCC[C@H](O)/C=C/[C@@H]1[C@@H](C/C=C\CCCC(=O)O)[C@@H](O)C[C@@H]1O | -2% | x | x | -6% | x
O=C(Nc1ccc(NC(=O)N2CCN(c3ccccc3O)CC2)cc1)N1CCN(c2ccccc2O)CC1 | -1% | x | -14 | 9% | -21
CCOC(=O)N/N=C/c1cccc(Cl)c1Cl | -7% | -5% | 0 | 30% | 15
COC(=O)c1ccc(-c2nc3cc(Cl)c(N)cc3s2)cc1 | -10%[0.365 µM] | 2% | 32 | 5µM* | 8
COc1cccc(/C=N/Nc2ncnc3c2[nH]c2ccc(C)cc23)c1OC | u | u | -7 | 6.3µM* | x
COC(=O)c1c(NC(=O)CSc2ccccc2N)sc(C)c1C | 6% | -1% | -7 | 14% | -22
O=C(NC1=NCCS1)c1ccccc1Br | x | x | -2 | x | 5
CCN(C[C@H]1N[C@@](Cc2ccccc2)(C(=O)OC)[C@H]2C(=O)N(C)C(=O)[C@@H]12)S(=O)(=O)c1ccc(OC)cc1 | x | x | -1 | x | 6
CSc1ccc(CN2CCC(n3nccc3NC(=O)c3ccccc3C)CC2)cc1 | 17% | x | -5 | 19% | -7
Cn1c(Cc2ccccc2)nnc1SCC(=O)N1CCN(c2ccccc2)CC1 | -6% | 13µM* | -1 | -5% | 2
CSc1ncccc1C(=O)Nc1nccs1 | -16% | -9% | 0 | 10µM* | 0
CCc1noc(C)c1C(=O)N1CCC(CCC(=O)Nc2cccc(C)c2)CC1 | -2% | x | 5 | 4% | -5
Cc1cc(C)nc(-n2nc(C)cc2NC(=O)c2cccc(S(=O)(=O)N(C)C)c2)n1 | -3% | 0% | -5 | u | -19
O=C(N/N=C/c1cn(CC(=O)N2CCOCC2)c2ccccc12)c1cccnc1 | 4% | 7% | 2 | 10% | -12
COc1ccccc1NC(=O)c1cc2ccccc2o/c1=N\O | -26% | 20% | -1 | u | -23
CCOc1ccc2nc(NC(=O)c3ccoc3C)sc2c1 | 11µM* | -35% | -7 | u | -10
CCOc1ccc2nc(SC3CC(=O)N(c4cccc(OC)c4)C3=O)sc2c1 (stereo not drawn) | 4µM* | 11% | 0 | 14µM* | 0
CCOC(=O)c1ccc(N2CCOCC2)c(NS(=O)(=O)c2ccc(F)cc2)c1 | 8% | -3% | 8 | -36% | 1
CCc1cnc(Nc2nc(C(N)Cc3ccc(F)cc3)cs2)nc1 (stereo not drawn) | x | x | u | x | -71*
CCOc1cccc2cc(C(=O)NCc3ccc(OC)cc3)c(=N)oc12 | -12% | -2% | 20 | -15% | 2
Cc1nc(C(=O)NNC(=O)c2ccc(Cl)cc2)c(C(F)(F)F)o1 | u | 2% | -1 | 11µM* | -1
CCC(C)NC(=O)CSc1nc2ccc(N3CCOCC3)cc2c(=O)n1CCc1ccccc1 (stereo not drawn) | u | -14% | x | 7.9µM* | x
OCc1ccc(O)c2ncccc12 | 18µM* | 2% | -88* | 13µM* | -92*
O=C(c1csnn1)N1CCC2(CCCN(Cc3cc(C(F)(F)F)cc(C(F)(F)F)c3)C2)CC1 | -6% | x | x | 26% | x
CCOc1cc(NC(=S)NCc2ccco2)c(OCC)cc1NC(=O)C1CC1 | u | -12% | -9 | 11µM* | -2
O=C(NCc1ccccc1)C(=O)Nc1nc(-c2ccccc2)cs1 | -12% | 2% | 0 | -40% | -13
Cc1nnc(NC(=O)CSc2nnc(CCc3nc4ccccc4[nH]3)n2C)s1 | 0% | -8% | -3 | -13% | -7
Nc1nc(-c2ccc(NC(=O)c3ccco3)cc2)cs1 | u | x | -15 | 10µM* | -13
